Results taken from the supplement of paper PMC10849652.
The full data set covers some 8,800 targets. This sample favours those with a hit. About 0.5% of all pairs of compound and target were hits.

How the values were obtained:
Assay in all cases: log2 fold change, soluble protein after heating vs DMSO (PISA); higher = thermal stabilisation; K562 lysate, 10 uM; active = over 0.2 and 3.5 SD of the protein, either way, in both replicates (recomputed)
[1] = compound: C#Cc1cccc(Nc2ncnc3cc(OCCOC)c(OCCOC)cc23)c1 [erlotinib]
Method in brief: (§1)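 Log-two fold change in thermal stability relative to solvent controls is reported from duplicates. For each sample, crude K562 extract from dounce-homogenised pellets in PBS pH 7.4 with 1 mM MgCl2, at 1 mg/mL protein, was treated with 10 μM compound for 30 min. Aliquots heated for 3 min across 48°C-58°C were pooled, brought to 0.5% NP-40 at 4°C and cleared at 21,000xg for 90 min. The supernatant was quantified by TMTpro 16plex LC-MS/MS with channel sums equalised.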

[2] = compound: C/C(=N\NC(=O)C1=CC(=CC=C1)S(=O)(=O)N2CCOCC2)/C3=C(C=CC(=C3)Cl)O
Method in brief: as §1

[3] = compound: C1=CC(=CC=C1C2=NC3=C(N2)C=C(C=C3)C(=O)N)OC4=CC=C(C=C4)Cl
Method in brief: as §1

[4] = compound: C1=CC2=C(C=CC(=C2)/C=C\3/C(=O)NC(=NCC4=CC=CS4)S3)N=C1
Method in brief: as §1

[5] = compound: C1=CC2=NC=CN=C2C=C1/C=C/3\C(=O)NC(=O)S3
Method in brief: as §1

[6] = compound: C1=CC=C(C=C1)C2=NC(=C(N2)C3=CC=NC=C3)C4=CC(=C(C=C4)Cl)O
Method in brief: as §1

[7] = compound: C1=CC=C2C(=C1)C3=NNC4=CC=CC(=C43)C2=O
Method in brief: as §1

[8] = compound: C1CCN(C1)C(=O)NC2=CC=CC(=C2)NC3=NC=C(C(=N3)NCCC4=CN=CN4)Br
Method in brief: as §1

[9] = compound: C1CN(CCC1(CC2=CC=C(C=C2)Cl)N)C3=NC=NC4=C3C=CN4
Method in brief: as §1

[10] = compound: C1COCCN1CCN2C3=CC=CC=C3N=C2NC(=O)C4=CC(=CC=C4)[N+](=O)[O-] [IRAK-1-4 Inhibitor I]
Method in brief: as §1

[11] = compound: C=CC(=O)N1CCC[C@@H](n2nc(-c3ccc(Oc4ccccc4)cc3)c3c(N)ncnc32)C1 [ibrutinib]
Method in brief: as §1

[12] = compound: CC(=O)c1cnc2ccc(-c3cc(Cl)c(O)c(Cl)c3)nc2c1N[C@H]1CC[C@H](CN(C)C)CC1
Method in brief: as §1

[13] = compound: CC(C)(C)Cn1c(N)nc2ccc(-c3[nH]c(C(C)(C)C)nc3-c3ccc(F)cc3)nc21 [ralimetinib]
Method in brief: as §1

[14] = compound: CC(C)(O)CC(=O)NCCn1ccc2ncnc(Nc3ccc(Oc4cccc(C(F)(F)F)c4)c(Cl)c3)c21
Method in brief: as §1

[15] = compound: CC(C)C1=C2N=C(C=C(N2N=C1)NCC3=CC=CC=C3)NCCCCCCN
Method in brief: as §1

[16] = compound: CC1=C(C(CC(=O)N1)C2=CC=C(C=C2)C(F)(F)F)C(=O)NC3=C(C=C4C(=C3)C=NN4)F
Method in brief: as §1

[17] = compound: CC1=C(C2=C(C=C1)C(=O)C3=CC=CC=C3N2CCCN)C
Method in brief: as §1

[18] = compound: CC1=C(C=C(C=C1)NC(=O)C2=CC(=CC=C2)C(C)(C)C#N)NC3=CC4=C(C=C3)N=CN(C4=O)C
Method in brief: as §1

[19] = compound: CC1=C(C=C(C=C1)NC(=O)C2=CC(=CC=C2)N(C)C)NC(=O)C3=CC=C(C=C3)O
Method in brief: as §1

[20] = compound: CC1=CC=C(C=C1)SC2=C3C=C(SC3=CN=C2)C(=O)N
Method in brief: as §1

Measured: log2 fold change

HMBOX1 isoform 5 (UniProt Q6NT76)
inactive: [1] 0.045 | [2] -0.094 | [3] -0.004 | [4] 0.026 | [5] -0.037 | [6] -0.004 | [7] -0.057 | [8] -0.028 | [9] 0.004 | [10] -0.009 | [11] 0.051 | [12] 0.021 | [13] 0.026 | [14] 0.007 | [15] 0.072 | [16] -0.014 | [17] 0.052 | [18] 0.015 | [19] 0.005 | [20] 0.054

GOLPH3L (UniProt Q9H4A5)
inactive: [1] 0.028 | [2] -0.003 | [3] 0.012 | [4] 0.07 | [5] -0.03 | [6] 0.092 | [7] -0.085 | [8] 0.005 | [9] 0.03 | [10] 0.023 | [11] 0.058 | [12] 0.005 | [13] -0.058 | [14] 0.071 | [15] 0.009 | [16] -0.042 | [17] -0.01 | [18] 0.114 | [19] -0.029 | [20] 0.006

IGF2BP2 (UniProt Q9Y6M1)
Chain of UniProt Q9Y6M1 (Q9Y6M1 whole entry, looked up): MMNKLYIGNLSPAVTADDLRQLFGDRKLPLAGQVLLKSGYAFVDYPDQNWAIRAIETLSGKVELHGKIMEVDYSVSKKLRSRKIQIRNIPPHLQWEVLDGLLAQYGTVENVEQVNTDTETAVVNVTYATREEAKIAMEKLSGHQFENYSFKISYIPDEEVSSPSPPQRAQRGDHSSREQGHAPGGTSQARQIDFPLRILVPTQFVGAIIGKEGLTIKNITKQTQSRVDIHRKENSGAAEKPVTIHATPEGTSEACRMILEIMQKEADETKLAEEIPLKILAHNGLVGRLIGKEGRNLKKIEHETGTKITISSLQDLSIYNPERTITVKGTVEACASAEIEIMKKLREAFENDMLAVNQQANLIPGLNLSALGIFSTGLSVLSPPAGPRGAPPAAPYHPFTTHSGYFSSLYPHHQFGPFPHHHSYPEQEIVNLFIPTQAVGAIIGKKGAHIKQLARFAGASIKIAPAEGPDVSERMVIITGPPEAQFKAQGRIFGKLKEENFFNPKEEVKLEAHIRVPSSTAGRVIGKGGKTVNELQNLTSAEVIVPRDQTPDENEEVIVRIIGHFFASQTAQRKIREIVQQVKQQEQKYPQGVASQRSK
inactive: [1] 0.022 | [2] 0.049 | [3] -0.041 | [4] -0.032 | [5] 0.031 | [6] 0 | [7] -0.08 | [8] -0.023 | [9] 0.051 | [10] -0.022 | [11] 0.035 | [12] 0.007 | [13] 0.056 | [14] 0.035 | [15] 0.007 | [16] -0.008 | [17] -0.036 | [18] -0.075 | [19] 0.006 | [20] 0.056

IMPDH1 isoform 6 (UniProt P20839)
Chain of UniProt P20839 (P20839 whole entry, looked up): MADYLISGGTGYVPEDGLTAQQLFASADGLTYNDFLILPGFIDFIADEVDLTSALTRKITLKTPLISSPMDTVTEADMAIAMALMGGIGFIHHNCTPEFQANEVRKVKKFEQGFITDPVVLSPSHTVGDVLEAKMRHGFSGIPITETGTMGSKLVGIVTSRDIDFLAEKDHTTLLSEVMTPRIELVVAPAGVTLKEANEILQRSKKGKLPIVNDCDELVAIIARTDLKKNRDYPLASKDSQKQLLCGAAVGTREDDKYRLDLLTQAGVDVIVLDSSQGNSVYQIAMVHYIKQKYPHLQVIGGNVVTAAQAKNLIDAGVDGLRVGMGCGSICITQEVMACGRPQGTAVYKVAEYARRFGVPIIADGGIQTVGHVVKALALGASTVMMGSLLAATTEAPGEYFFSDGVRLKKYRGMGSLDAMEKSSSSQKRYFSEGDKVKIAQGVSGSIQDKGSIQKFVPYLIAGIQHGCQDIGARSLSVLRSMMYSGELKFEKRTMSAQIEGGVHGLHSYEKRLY
inactive: [1] 0.018 | [2] 0.036 | [3] -0.031 | [4] 0.009 | [5] -0.001 | [6] -0.001 | [7] 0.017 | [8] 0.028 | [9] 0.032 | [10] 0.003 | [11] -0.007 | [12] 0.009 | [13] 0.034 | [14] -0.007 | [15] 0.01 | [16] -0.039 | [17] 0.033 | [18] 0.014 | [19] -0.005 | [20] -0.004

KHK isoform 2 (UniProt P50053)
Chain of UniProt P50053 (P50053 whole entry, looked up): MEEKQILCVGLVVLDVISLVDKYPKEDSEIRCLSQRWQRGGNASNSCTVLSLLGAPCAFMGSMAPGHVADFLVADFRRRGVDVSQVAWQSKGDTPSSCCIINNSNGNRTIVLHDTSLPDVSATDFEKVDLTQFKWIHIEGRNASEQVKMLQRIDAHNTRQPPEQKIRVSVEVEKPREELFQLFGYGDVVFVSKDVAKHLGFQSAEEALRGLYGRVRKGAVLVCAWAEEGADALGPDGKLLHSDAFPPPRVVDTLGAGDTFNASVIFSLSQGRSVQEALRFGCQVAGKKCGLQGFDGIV
inactive: [1] -0.07 | [2] 0.024 | [3] 0.072 | [4] -0.005 | [5] 0.044 | [6] 0.069 | [7] 0.044 | [8] 0.032 | [9] -0.018 | [10] 0.084 | [11] 0.023 | [12] 0.039 | [13] 0.001 | [14] -0.032 | [15] -0.033 | [16] 0.013 | [17] -0.025 | [18] 0.185 | [19] -0.033 | [20] -0.04

HECTD3 (UniProt Q5T447)
inactive: [1] 0.027 | [2] 0 | [3] -0.005 | [4] 0.008 | [5] 0.022 | [6] 0.018 | [7] -0.008 | [8] -0.028 | [9] -0.026 | [10] 0.008 | [11] 0.054 | [12] 0.019 | [13] 0.037 | [14] -0.027 | [15] -0.022 | [16] -0.043 | [17] 0.022 | [18] -0.014 | [19] 0.002 | [20] 0.011

HK2 (UniProt P52789)
Chain of UniProt P52789 (P52789 whole entry, looked up): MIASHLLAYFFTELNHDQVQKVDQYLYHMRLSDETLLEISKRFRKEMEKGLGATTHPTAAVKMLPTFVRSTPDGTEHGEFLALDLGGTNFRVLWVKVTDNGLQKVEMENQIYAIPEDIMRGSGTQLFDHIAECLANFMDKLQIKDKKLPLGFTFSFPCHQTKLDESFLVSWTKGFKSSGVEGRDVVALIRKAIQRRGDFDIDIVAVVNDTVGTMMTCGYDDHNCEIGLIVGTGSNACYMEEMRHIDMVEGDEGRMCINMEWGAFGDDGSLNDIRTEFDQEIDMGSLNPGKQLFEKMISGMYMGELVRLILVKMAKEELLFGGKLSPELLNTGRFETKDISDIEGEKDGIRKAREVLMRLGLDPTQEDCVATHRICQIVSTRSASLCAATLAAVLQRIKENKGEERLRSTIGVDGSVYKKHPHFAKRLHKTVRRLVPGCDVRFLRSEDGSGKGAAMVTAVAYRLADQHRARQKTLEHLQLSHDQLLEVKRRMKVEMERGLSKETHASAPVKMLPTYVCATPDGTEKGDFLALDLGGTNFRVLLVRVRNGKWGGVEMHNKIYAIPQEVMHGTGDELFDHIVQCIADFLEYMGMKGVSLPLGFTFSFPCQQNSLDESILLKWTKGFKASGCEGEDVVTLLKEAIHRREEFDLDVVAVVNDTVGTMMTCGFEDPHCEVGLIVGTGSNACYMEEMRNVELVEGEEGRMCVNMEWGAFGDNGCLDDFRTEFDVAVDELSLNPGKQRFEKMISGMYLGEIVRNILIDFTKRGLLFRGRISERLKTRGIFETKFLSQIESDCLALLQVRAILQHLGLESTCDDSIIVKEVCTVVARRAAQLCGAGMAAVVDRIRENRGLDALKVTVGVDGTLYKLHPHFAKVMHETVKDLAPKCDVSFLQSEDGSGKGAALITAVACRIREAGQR
inactive: [1] 0.013 | [2] 0.007 | [3] -0.045 | [4] 0.019 | [5] -0.01 | [6] 0.026 | [7] -0.027 | [8] -0.016 | [9] 0.004 | [10] -0.002 | [11] 0.021 | [12] -0.005 | [13] 0.019 | [14] 0.006 | [15] -0.029 | [16] -0.007 | [17] 0.006 | [18] 0.008 | [19] 0.002 | [20] 0.011

H2AFY (UniProt O75367)
Chain of UniProt O75367 (O75367 whole entry, looked up): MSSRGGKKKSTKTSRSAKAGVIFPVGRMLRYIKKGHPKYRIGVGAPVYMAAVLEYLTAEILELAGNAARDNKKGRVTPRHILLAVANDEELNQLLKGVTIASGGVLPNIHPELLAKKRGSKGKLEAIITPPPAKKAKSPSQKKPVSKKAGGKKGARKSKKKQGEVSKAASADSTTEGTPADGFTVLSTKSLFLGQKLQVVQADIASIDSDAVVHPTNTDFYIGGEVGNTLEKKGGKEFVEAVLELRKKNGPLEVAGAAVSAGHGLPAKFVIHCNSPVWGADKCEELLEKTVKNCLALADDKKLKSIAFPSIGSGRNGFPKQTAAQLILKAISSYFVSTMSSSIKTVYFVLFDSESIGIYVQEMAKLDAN
inactive: [1] 0.02 | [2] -0.026 | [3] 0.049 | [4] 0.069 | [5] 0.013 | [6] 0.069 | [7] 0.081 | [8] -0.051 | [9] -0.113 | [10] 0.02 | [11] 0.051 | [12] -0.056 | [13] -0.025 | [14] -0.043 | [15] 0 | [16] -0.003 | [17] -0.148 | [18] -0.053 | [19] -0.033 | [20] -0.001

GPX4 (UniProt P36969)
Chain of UniProt P36969 (P36969 whole entry, looked up): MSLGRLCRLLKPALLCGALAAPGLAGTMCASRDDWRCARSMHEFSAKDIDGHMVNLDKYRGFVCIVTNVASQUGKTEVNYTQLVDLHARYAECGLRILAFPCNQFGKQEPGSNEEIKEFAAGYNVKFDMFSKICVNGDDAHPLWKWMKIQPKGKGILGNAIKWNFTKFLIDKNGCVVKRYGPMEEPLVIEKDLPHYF
inactive: [1] 0.02 | [2] 0.051 | [3] -0.037 | [4] -0.016 | [5] 0.04 | [6] -0.029 | [7] -0.06 | [8] 0.024 | [9] 0.021 | [10] 0.012 | [11] -0.013 | [12] 0.01 | [13] 0.011 | [14] 0.018 | [15] -0.004 | [16] 0.006 | [17] -0.002 | [18] 0.014 | [19] 0.003 | [20] 0.039

KDM6A (UniProt O15550)
inactive: [1] -0.022 | [2] -0.039 | [3] 0.061 | [4] 0 | [5] 0.006 | [6] 0.023 | [7] -0.064 | [8] 0.004 | [9] 0.045 | [10] 0.017 | [11] -0.007 | [12] 0.012 | [13] 0.003 | [14] -0.028 | [15] 0.025 | [16] -0.007 | [17] -0.065 | [18] 0.009 | [19] -0.004 | [20] 0.022

HSPA14 (UniProt Q0VDF9)
Chain of UniProt Q0VDF9 (Q0VDF9 whole entry, looked up): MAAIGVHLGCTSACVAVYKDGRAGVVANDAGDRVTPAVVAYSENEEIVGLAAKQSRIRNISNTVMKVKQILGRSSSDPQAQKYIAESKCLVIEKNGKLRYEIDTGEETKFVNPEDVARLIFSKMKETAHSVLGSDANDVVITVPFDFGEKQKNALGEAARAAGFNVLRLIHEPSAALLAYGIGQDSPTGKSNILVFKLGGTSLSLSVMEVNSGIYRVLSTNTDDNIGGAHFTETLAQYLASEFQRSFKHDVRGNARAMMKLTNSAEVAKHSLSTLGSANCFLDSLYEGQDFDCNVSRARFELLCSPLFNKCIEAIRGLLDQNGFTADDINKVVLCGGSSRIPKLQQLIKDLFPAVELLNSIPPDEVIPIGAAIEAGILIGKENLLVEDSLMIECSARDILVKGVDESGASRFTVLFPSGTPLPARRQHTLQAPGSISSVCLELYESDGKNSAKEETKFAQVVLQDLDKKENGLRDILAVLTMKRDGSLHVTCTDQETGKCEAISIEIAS
inactive: [1] 0.014 | [2] 0.025 | [3] -0.009 | [4] 0.009 | [5] 0.012 | [6] 0.049 | [7] -0.035 | [8] 0.018 | [9] 0.014 | [10] 0.003 | [11] 0.004 | [12] -0.008 | [13] 0.009 | [14] -0.013 | [15] -0.032 | [16] -0.02 | [17] -0.009 | [18] -0.012 | [19] 0.033 | [20] 0.004

HLTF (UniProt Q14527)
Chain of UniProt Q14527 (Q14527 whole entry, looked up): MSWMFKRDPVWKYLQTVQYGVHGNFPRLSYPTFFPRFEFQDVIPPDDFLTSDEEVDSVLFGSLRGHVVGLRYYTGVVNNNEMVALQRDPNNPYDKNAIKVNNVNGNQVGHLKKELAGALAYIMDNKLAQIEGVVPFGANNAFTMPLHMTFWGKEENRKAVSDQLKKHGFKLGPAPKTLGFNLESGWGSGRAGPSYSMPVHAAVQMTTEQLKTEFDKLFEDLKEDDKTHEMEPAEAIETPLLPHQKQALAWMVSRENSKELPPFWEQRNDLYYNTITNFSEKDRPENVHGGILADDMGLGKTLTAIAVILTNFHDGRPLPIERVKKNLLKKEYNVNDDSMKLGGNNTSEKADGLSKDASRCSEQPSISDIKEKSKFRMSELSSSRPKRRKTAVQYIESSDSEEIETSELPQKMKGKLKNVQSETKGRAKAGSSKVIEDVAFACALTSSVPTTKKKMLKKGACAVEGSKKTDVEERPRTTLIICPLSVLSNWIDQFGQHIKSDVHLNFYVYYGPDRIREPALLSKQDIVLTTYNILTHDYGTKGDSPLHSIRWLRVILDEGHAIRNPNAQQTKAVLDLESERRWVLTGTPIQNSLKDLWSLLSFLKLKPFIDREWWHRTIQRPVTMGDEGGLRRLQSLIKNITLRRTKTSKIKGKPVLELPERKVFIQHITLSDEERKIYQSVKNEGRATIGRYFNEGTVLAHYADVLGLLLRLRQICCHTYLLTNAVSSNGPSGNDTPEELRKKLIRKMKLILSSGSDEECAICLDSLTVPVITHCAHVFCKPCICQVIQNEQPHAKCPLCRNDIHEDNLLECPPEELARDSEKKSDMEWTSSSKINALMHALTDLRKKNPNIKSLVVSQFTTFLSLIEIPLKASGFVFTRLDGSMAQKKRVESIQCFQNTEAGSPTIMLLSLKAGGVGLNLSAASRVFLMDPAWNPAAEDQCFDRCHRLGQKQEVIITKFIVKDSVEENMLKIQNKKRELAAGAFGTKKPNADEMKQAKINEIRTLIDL
inactive: [1] 0.052 | [2] -0.019 | [3] 0.081 | [4] -0.003 | [5] -0.032 | [6] -0.028 | [7] 0.008 | [8] -0.053 | [9] 0.015 | [10] -0.019 | [11] 0.016 | [12] 0.054 | [13] 0.024 | [14] -0.017 | [15] -0.023 | [16] 0.046 | [17] 0.048 | [18] -0.022 | [19] 0.003 | [20] -0.018

GSK3B isoform 2 (UniProt P49841)
Chain of UniProt P49841 (P49841 whole entry, looked up): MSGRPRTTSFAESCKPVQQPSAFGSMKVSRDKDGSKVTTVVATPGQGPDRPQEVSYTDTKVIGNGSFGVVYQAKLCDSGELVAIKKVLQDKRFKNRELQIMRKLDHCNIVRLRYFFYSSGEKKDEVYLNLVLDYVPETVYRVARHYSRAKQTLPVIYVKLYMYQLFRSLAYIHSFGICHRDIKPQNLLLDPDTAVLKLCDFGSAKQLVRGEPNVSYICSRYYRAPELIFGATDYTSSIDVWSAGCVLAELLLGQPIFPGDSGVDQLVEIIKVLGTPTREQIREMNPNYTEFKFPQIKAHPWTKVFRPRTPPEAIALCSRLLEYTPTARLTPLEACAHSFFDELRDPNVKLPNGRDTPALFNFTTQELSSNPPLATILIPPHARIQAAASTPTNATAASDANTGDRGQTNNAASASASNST
inactive: [1] 0.043 | [2] -0.323 | [3] 0.036 | [4] 0.145 | [5] 0.085 | [6] 0.459 | [7] 0.132 | [8] 0.202 | [9] -0.011 | [10] -0.002 | [11] -0.064 | [12] 0.344 | [13] -0.012 | [14] -0.008 | [15] -0.016 | [16] -0.04 | [17] -0.006 | [18] -0.018 | [19] -0.029 | [20] 0.189
